This is an account of results in PubChem BioAssay AID1224921 (Broad Institute, 2016).

Out of some 1,400 compounds screened, about 350 (25%) were called active. Another 2% or so got no clear call; they are omitted. The list is a sample of the results. Entries with a potency or affinity are not part of this list. Unmarked numbers belong to inactive results. The rule behind the calls is not given here.

The assay can be described thus: inhibitors of Clostridioides difficile proliferation – 4-point retest, confirmation (AID 1224921).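 Note: plate controls were DMSO wells for no effect and levofloxacin 16 µg/mL wells for full effect.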 As to conditions: Clostridioides difficile clinical isolate growth, OD600, 24 h, stronger effect = lower value; at 30 µM unless noted.
As to `COc1ccccc1S(=O)(=O)N[C@H]1C=C[C@H](CC(=O)N2CCCCC2)O[C@@H]1CO`, the max activity is -11.2% [at 1.95 µM].

As to `C[C@H](NC(=O)C[C@@H]1C[C@@H]2c3cc(NC(=O)NC4CCCCC4)ccc3O[C@@H]2[C@@H](CO)O1)c1ccccc1`, the max activity is 6.02% [at 8 µM]. In the case of `CO[C@H]1CN(C)C(=O)c2cc(NC(=O)c3cc(C)on3)ccc2OC[C@H](C)N(C(C)=O)C[C@H]1C` it was -7.95% [at 1.95 µM]; in that of `O=C(C[C@@H]1C[C@@H]2c3cc(NC(=O)Nc4ccc(C(F)(F)F)cc4)ccc3O[C@@H]2[C@@H](CO)O1)NCC1CC1`, 20.8% [at 35 µM]. In the case of `CC(C)[C@@H](C)NC(=O)N(C)C[C@@H]1OCc2ccccc2-c2ccccc2C(=O)N([C@H](C)CO)C[C@H]1C` it was 47.6% [at 35 µM]; in that of `CO[C@H]1CN(C)C(=O)c2cc(NC(=O)C3CCC3)ccc2OC[C@H](C)N(Cc2ccc(F)cc2)C[C@H]1C`, 14.5%; in that of `COc1ccc(-c2ccc([C@H]3[C@H](C#N)N(C(=O)NC4CCCCC4)[C@H]3CO)cc2)cc1`, 32.4%. The figure for `C[C@H](CO)N1C[C@H](C)[C@H](CN(C)Cc2ccc3c(c2)OCO3)OCCCC[C@H](C)Oc2ccc(NC(=O)Nc3ccc(F)cc3)cc2C1=O` is -7.04% [at 0.5 µM]. On to `C[C@H](CO)N1C[C@H](C)[C@H](CN(C)Cc2ccc3c(c2)OCO3)OCCCC[C@H](C)Oc2ccc(NC(=O)Nc3ccc(C(F)(F)F)cc3)cc2C1=O`, for which the max activity is 31.6% [at 0.5 µM]. The figure for `C[C@@H]1CN([C@H](C)CO)C(=O)c2cc(NC(=O)Nc3ccc(C(F)(F)F)cc3)ccc2O[C@@H](C)CCCCO[C@@H]1CN(C)Cc1ccc2c(c1)OCO2` is 29.4% [at 1.95 µM]; for `C[C@@H]1CCCCO[C@H](CN(C)Cc2ccc3c(c2)OCO3)[C@@H](C)CN([C@H](C)CO)C(=O)c2cc(NC(=O)Nc3ccc(C(F)(F)F)cc3)ccc2O1` it is 15.4% [at 1.95 µM]; for `C[C@@H]1CCCCO[C@H](CN(C)Cc2ccc3c(c2)OCO3)[C@H](C)CN([C@@H](C)CO)C(=O)c2cc(NC(=O)Nc3ccc(F)cc3)ccc2O1` it is 23.7%. The figure for `C[C@@H]1CN([C@H](C)CO)C(=O)c2cc(NC(=O)Nc3ccc(F)cc3)ccc2O[C@@H](C)CCCCO[C@H]1CN(C)Cc1ccc2c(c1)OCO2` is -9.48%; for `CC(C)CC#Cc1ccc2c(c1)O[C@@H](CN(C)CC1CCOCC1)[C@H](C)CN([C@@H](C)CO)S2(=O)=O` it is 17.9%.

On to `CO[C@@H]1CN(C)C(=O)c2ccc(NC(=O)c3nc4ccccc4s3)cc2OC[C@@H](C)N(Cc2cccnc2)C[C@H]1C`, for which the max activity was 33.1%. Regarding `CC(C)CC#Cc1ccc2c(c1)O[C@H](CN(C)Cc1ccccc1F)[C@H](C)CN([C@H](C)CO)S2(=O)=O`, the max activity is 28.2%.

With `COc1ccccc1S(=O)(=O)N(C)C[C@H]1OCc2ccccc2-c2c(n(C)c3ccccc23)C(=O)N([C@@H](C)CO)C[C@H]1C`, the max activity is 11.5%. In the case of `C[C@@H]1CN([C@H](C)CO)S(=O)(=O)c2ccc(-c3ccccc3)cc2O[C@H]1CN(C)Cc1cccnc1` it was 46%; in that of `CN1CCN(C(=O)C[C@@H]2C[C@@H]3c4cc(NC(=O)Nc5ccc(C(F)(F)F)cc5)ccc4O[C@@H]3[C@H](CO)O2)CC1`, 30.1%; in that of `Cc1ccccc1-c1ccc2c(c1)O[C@@H](CN(C)Cc1ccncc1)[C@H](C)CN([C@@H](C)CO)S2(=O)=O`, 33.1%. The figure for `O=C(NCC[C@@H]1CC[C@H](NC(=O)C2CCCCC2)[C@@H](CO)O1)Nc1ccc(Cl)cc1` is 16.1% [at 8 µM]; for `O=C(NCC[C@H]1CC[C@@H](NC(=O)C2CCCCC2)[C@@H](CO)O1)Nc1ccc(Cl)cc1` it is 15.3% [at 8 µM]; for `O=C(Nc1ccc2c(c1)OCO2)N[C@H]1CC[C@H](CCNC(=O)C2CC2)O[C@@H]1CO` it is -10.4% [at 1.95 µM]. In the case of `CCNC(=O)C[C@@H]1CC[C@H](NC(=O)C2CC2)[C@@H](CO)O1` it was -9.17%; in that of `C[C@@H]1CN([C@@H](C)CO)S(=O)(=O)c2ccc(C#CC3CC3)cc2O[C@H]1CN(C)Cc1ccncc1`, 53.6%. Consider `C[C@@H]1CN([C@@H](C)CO)S(=O)(=O)c2ccc(C3=CCCC3)cc2O[C@H]1CN(C)Cc1ccncc1`, for which the max activity is 8.26%. In the case of `CCCN1[C@@H]2c3ccc(/C=C/c4ccccc4)c(=O)n3C[C@H]1[C@H](CO)[C@H]2C(=O)NCC1CC1` it was 3.29%. The figure for `O=C(Nc1ccc2c(c1)[C@@H]1C[C@H](CC(=O)N3CCc4ccccc4C3)O[C@H](CO)[C@@H]1O2)NC1CCCC1` is -11.8%; for `CC(C)[C@H](C)NC(=O)N(C)C[C@@H]1OCc2ccccc2-c2ccccc2C(=O)N([C@H](C)CO)C[C@H]1C` it is -14.1% [at 8 µM]. As for `CCC(=O)Nc1ccc2c(c1)C(=O)N(C)C[C@H](OC)[C@@H](C)CN(C(=O)CN1CCOCC1)[C@H](C)CO2`, the max activity is -15.4% [at 1.95 µM]. In the case of `CCCNC(=O)Nc1ccc2c(c1)C(=O)N(C)C[C@@H](OC)[C@H](C)CN(CCC(F)(F)F)[C@@H](C)CO2` it was 17.1%.

Regarding `CO[C@@H]1CN(C)C(=O)c2cc(NC(=O)c3cccc(F)c3)ccc2OC[C@H](C)N(C(C)=O)C[C@H]1C`, the max activity was -16.4% [at 0.5 µM].

Consider `CCCN1C[C@H](C)[C@@H](OC)CN(C)C(=O)c2cc(NC(=O)Nc3ccccc3F)ccc2OC[C@H]1C`, for which the max activity was -17.1% [at 8 µM]. The figure for `Cc1noc(C)c1NC(=O)N[C@H]1CC[C@@H](CC(=O)Nc2ccc(-c3ccccc3)cc2)O[C@@H]1CO` is 28.3% [at 35 µM]; for `O=C(O)C[C@H]1C[C@@H]2c3cc(NC(=O)c4ccc5c(c4)OCO5)ccc3O[C@@H]2[C@H](CO)O1` it is -10.2% [at 0.5 µM]; for `CCNC(=O)C[C@H]1CC[C@H](NC(=O)C2CC2)[C@@H](CO)O1` it is -15.8% [at 8 µM]. The figure for `CCNC(=O)C[C@H]1CC[C@@H](NC(=O)C2CC2)[C@H](CO)O1` is -5.49% [at 1.95 µM]; for `CO[C@@H]1CN(C)C(=O)c2ccc(NC(=O)Nc3cccc(Cl)c3)cc2OC[C@@H](C)N(C(=O)Nc2c(C)noc2C)C[C@H]1C` it is -7.11% [at 0.5 µM]. Turning to `C[C@@H]1CN([C@@H](C)CO)S(=O)(=O)c2ccc(C3=CCCCC3)cc2O[C@@H]1CN(C)Cc1ccncc1`, the max activity was 54.5%. As for `CCS(=O)(=O)Nc1ccc2c(c1)C(=O)N(C)C[C@H](OC)[C@@H](C)CN(C(C)=O)[C@@H](C)CO2`, the max activity was -9.47% [at 1.95 µM]. The figure for `CO[C@@H]1CN(C)C(=O)c2cc(NC(C)=O)ccc2OC[C@H](C)N(Cc2nccs2)C[C@H]1C` is 10.1%; for `CO[C@H]1CN(C)C(=O)c2cc(NC(C)=O)ccc2OC[C@H](C)N(CC2CCCCC2)C[C@H]1C` it is 16.4%; for `C[C@@H]1CN([C@H](C)CO)S(=O)(=O)c2ccc(C#CC3(O)CCCC3)cc2O[C@@H]1CN(C)C(=O)Nc1ccc(F)cc1` it is 21.5%. In the case of `O=C(C[C@@H]1C=C[C@@H](NC(=O)Cc2cccnc2)[C@H](CO)O1)Nc1ccccc1` it was -12.6%. The figure for `COc1ccccc1S(=O)(=O)N[C@@H]1C=C[C@H](CC(=O)N2CCCCC2)O[C@H]1CO` is -12.3% [at 8 µM]; for `O=C(C[C@@H]1C[C@H]2c3cc(NC(=O)Nc4ccccc4)ccc3O[C@H]2[C@@H](CO)O1)NC1CCCC1` it is -18%; for `Cc1ccc(-c2ccc3c(c2)O[C@H](CN(C)Cc2cccnc2)[C@H](C)CN([C@@H](C)CO)S3(=O)=O)cc1` it is 32.9%.

With `CC(=O)N(C)C[C@@H]1Oc2ncc(C#Cc3ccc(F)cc3)cc2C(=O)N([C@H](C)CO)C[C@H]1C`, the max activity was 21.7%. In the case of `CO[C@H]1CN(C)C(=O)c2ccc(NC(=O)Nc3cccc(Cl)c3)cc2OC[C@@H](C)NC[C@@H]1C` it was 37.7%; in that of `CO[C@H]1CN(C)C(=O)c2ccc(NC(=O)Nc3cccc(Cl)c3)cc2OC[C@H](C)NC[C@@H]1C`, -12.1% [at 8 µM]; in that of `C[C@@H]1CN([C@H](C)CO)C(=O)c2cc(NC(=O)CCCN(C)C)ccc2O[C@@H](C)CCCCO[C@@H]1CN(C)Cc1ccc(C(F)(F)F)cc1`, 6.03% [at 35 µM]. The figure for `C[C@@H]1CN([C@H](C)CO)C(=O)c2cc(NC(=O)Nc3cccc4ccccc34)ccc2O[C@@H](C)CCCCO[C@H]1CN(C)C(=O)c1ccccc1` is 24.4%; for `CO[C@@H]1CN(C)C(=O)c2ccc(NC(C)=O)cc2OC[C@@H](C)N(C(=O)CN(C)C)C[C@H]1C` it is -8.17%; for `CCCC(=O)Nc1ccc2c(c1)C(=O)N(C)C[C@@H](OC)[C@@H](C)CN(Cc1ccc(F)cc1)[C@H](C)CO2` it is 20.9%. In the case of `COc1ccc(-c2cnc3c(c2)C(=O)N([C@H](C)CO)C[C@H](C)[C@@H](CN(C)Cc2ccc(C(=O)O)cc2)O3)cc1` it was -17.6% [at 2.1 µM].

Turning to `CO[C@H]1CN(C)C(=O)c2cc(NC(=O)c3nc4ccccc4s3)ccc2OC[C@H](C)N(Cc2ccncc2)C[C@@H]1C`, the max activity is 20%. For `CCC(=O)N1C[C@@H](C)[C@@H](OC)CN(C)C(=O)c2ccc(NC(=O)Nc3ccccc3)cc2OC[C@H]1C`, the max activity was -13.3% [at 1.95 µM].
